Results published in PubChem BioAssay (NCI).
This is part of a sample that, as a whole, favours compounds with a hit. Of some 79,000 tested, about 15% had one in any assay. Calls of active or inactive are those of the source. Rule as the data show it: active = growth inhibition above about 70%; inactive = the rest.

Key:
[1] = NCI Yeast Anticancer Drug Screen. Data for the rad50 strain (AID 155);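 also: 0% = growth of vehicle-only cultures of the same strain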; conditions: S. cerevisiae rad50 strain growth inhibition, hits give high values
Procedure, shortened: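 Inhibition values express reduced yeast growth in compound-treated cultures relative to vehicle-treated controls.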

[2] = NCI Yeast Anticancer Drug Screen. Data for the mec2-1 strain (AID 157); conditions: S. cerevisiae mec2-1 strain, hits give high values
Procedure, shortened: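 Readout is yeast growth inhibition, normalised to vehicle-treated controls, in the mec2-1 strain exposed to compound.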

[3] = NCI Yeast Anticancer Drug Screen. Data for the sgs1 mgt1 strain (AID 161);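 also: 0% = growth of cultures given vehicle only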; conditions: S. cerevisiae sgs1 mgt1 strain, hits give high values
Procedure, shortened: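 This yeast growth screen uses a strain with defined DNA-repair lesions; compound-treated growth is compared with vehicle-treated growth.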

[4] = NCI Yeast Anticancer Drug Screen. Data for the cln2 rad14 strain (AID 165);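 also: 0% = growth equal to vehicle treated cultures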; conditions: S. cerevisiae cln2 rad14 strain, hits give high values
Procedure, shortened: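 Relative to vehicle controls, growth inhibition of compound-treated cln2 rad14 yeast was recorded.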

[5] = NCI Yeast Anticancer Drug Screen. Data for the bub3 strain (AID 167); conditions: S. cerevisiae bub3 mutant strain, hits give high values
Procedure, shortened: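 Steps: expose the mutant yeast strain to compound; grow alongside vehicle-treated cultures; measure growth; express inhibition against the vehicle cultures.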

[6] = NCI Yeast Anticancer Drug Screen. Data for the mlh1 rad18 strain (AID 175); conditions: S. cerevisiae mlh1 rad18 strain growth inhibition, hits give high values
Procedure, shortened: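 Test agents were incubated with a yeast strain of defined genotype (DNA damage repair defect). Inhibition of growth was derived by comparison with vehicle-exposed cultures.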

[7] = at 5.0 µM (retest, dose inferred, filed as 0.5)
[8] = at 50.0 µM (retest, dose inferred, filed as 5.0)

Measured: growth inhibition

COC(=O)/C=C(\C)Nc1ccc(Cc2ccc(Br)cc2)cc1
inactive: [1]; [7] -4% | [2]; [7] -13% | [3]; [7] -8% | [4]; [7] 0% | [5]; [7] -5% | [6]; [7] -4%
active: [1]; [8] 98% | [1]; at 50.0 µM 97.5% | [2]; [8] 99% | [2]; at 50.0 µM 96.8% | [3]; [8] 99% | [3]; at 50.0 µM 97.8% | [4]; [8] 99% | [4]; at 50.0 µM 92.9% | [5]; [8] 98% | [5]; at 50.0 µM 94% | [6]; [8] 99% | [6]; at 50.0 µM 98%

CC(=O)Nc1ccc(N=Cc2cc(Cl)cc(Cl)c2O)cc1
inactive: [4]; [7] 54% | [4]; at 50.0 µM 53% | [6]; at 50.0 µM 65.8%
active: [1]; [7] 82% | [1]; [8] 99% | [1]; at 50.0 µM 80.2% | [2]; [7] 90% | [2]; [8] 99% | [2]; at 50.0 µM 73.5% | [3]; [7] 97% | [3]; [8] 95% | [3]; at 50.0 µM 89.3% | [4]; [8] 94% | [5]; [7] 97% | [5]; [8] 97% | [5]; at 50.0 µM 81.7% | [6]; [7] 80% | [6]; [8] 99%

N#CC(C(=O)C(N)=O)c1ccc(Cl)cc1Cl (stereo not given)
active: [1]; at 50.0 µM 82.2% | [2]; at 50.0 µM 99.6% | [3]; at 50.0 µM 99.6% | [4]; at 50.0 µM 91.3% | [5]; at 50.0 µM 96.6% | [6]; at 50.0 µM 99.2%
inactive: [1]; [7] 0% | [1]; [8] -2% | [2]; [7] 1% | [2]; [8] 6% | [3]; [7] 1% | [3]; [8] 0% | [4]; [7] -4% | [4]; [8] 8% | [5]; [7] -1% | [5]; [8] 21% | [6]; [7] -3% | [6]; [8] 2%

C1=NC(N(Cc2ccccc2)Cc2ccccc2)N(Cc2ccccc2)N1 (stereo not given)
active: [1]; [8] 95% | [1]; at 50.0 µM 92.4% | [2]; [8] 95% | [2]; at 50.0 µM 93.6% | [3]; [8] 94% | [3]; at 50.0 µM 92.1% | [4]; [8] 95% | [4]; at 50.0 µM 89.8% | [5]; [8] 96% | [5]; at 50.0 µM 92.2% | [6]; [8] 96% | [6]; at 50.0 µM 88.8%
inactive: [1]; [7] 26% | [2]; [7] -1% | [3]; [7] 14% | [4]; [7] -1% | [5]; [7] -14% | [6]; [7] -19%

Nc1nnc2nc(CC(=O)c3ccc([N+](=O)[O-])cc3)c(CC(=O)c3ccc([N+](=O)[O-])cc3)nn12
inactive: [1]; [7] 6% | [1]; [8] -3% | [1]; at 50.0 µM 3.7% | [2]; [7] 15% | [2]; [8] 15% | [2]; at 50.0 µM 19.2% | [3]; [7] 6% | [3]; [8] 2% | [3]; at 50.0 µM 11.8% | [4]; [7] 4% | [4]; [8] 4% | [4]; at 50.0 µM 43.1% | [5]; [7] 6% | [5]; [8] 1% | [5]; at 50.0 µM 0.8% | [6]; [7] 4% | [6]; [8] 26% | [6]; at 50.0 µM 3.05%

CN(NC(=O)/C(=C/c1cc(Cl)cc(Cl)c1O)NC(=O)c1ccccc1)c1cnn(-c2ccccc2)c(=O)c1Cl
inactive: [1]; [7] 15% | [1]; [8] 43% | [1]; at 50.0 µM 52.9% | [2]; [7] 3% | [2]; [8] 36% | [2]; at 50.0 µM 39.2% | [3]; [7] -4% | [3]; [8] 45% | [3]; at 50.0 µM 59.1% | [4]; [7] -6% | [4]; [8] 47% | [4]; at 50.0 µM 55.6% | [5]; [7] -13% | [5]; [8] 43% | [5]; at 50.0 µM 60% | [6]; [7] -7% | [6]; [8] 62% | [6]; at 50.0 µM 67%

O=[N+]([O-])c1ccc2c(c1)/C(=N\O)c1cc(Br)ccc1-2
inactive: [1]; [7] 14% | [1]; [8] 39% | [2]; [7] 5% | [2]; [8] 24% | [3]; [7] 13% | [3]; [8] 33% | [3]; at 50.0 µM 67.2% | [4]; [7] -2% | [4]; [8] 14% | [4]; at 50.0 µM 35.4% | [5]; [7] -5% | [5]; [8] 3% | [5]; at 50.0 µM 13.7% | [6]; [7] 10% | [6]; [8] 29%
active: [1]; at 50.0 µM 91.4% | [2]; at 50.0 µM 71% | [6]; at 50.0 µM 96.8%

O=C(CCCO)N/N=C\c1ccc([N+](=O)[O-])s1
inactive: [1]; [7] 5% | [1]; [8] 31% | [1]; at 50.0 µM 18.8% | [2]; [7] -7% | [2]; [8] 23% | [2]; at 50.0 µM -3.55% | [3]; [7] 8% | [3]; [8] 39% | [3]; at 50.0 µM 31.8% | [4]; [7] -2% | [4]; [8] 20% | [5]; [7] -1% | [5]; [8] 17% | [5]; at 50.0 µM 5.5% | [6]; [7] 12% | [6]; at 50.0 µM 62.2%
active: [4]; at 50.0 µM 72.2% | [6]; [8] 74%

CN(C)N=Nc1ccc(NC(N)=O)cc1
active: [1]; [8] 78% | [6]; at 50.0 µM 81.2%
inactive: [1]; [7] 33% | [1]; at 50.0 µM 43.8% | [2]; [7] 16% | [2]; [8] 43% | [2]; at 50.0 µM 65.3% | [3]; [7] 38% | [3]; [8] 45% | [3]; at 50.0 µM 12.6% | [4]; [7] 38% | [4]; [8] 51% | [4]; at 50.0 µM 23.3% | [5]; [7] 42% | [5]; [8] 50% | [5]; at 50.0 µM 67.7% | [6]; [7] 25% | [6]; [8] 58%

COc1ccc(-c2c3c(cc4cc5c(cc24)OCO5)C(=O)OC3)cc1OC
active: [1]; [8] 96% | [1]; at 50.0 µM 92.5% | [2]; [8] 96% | [2]; at 50.0 µM 93.9% | [3]; [8] 96% | [3]; at 50.0 µM 93.7% | [4]; [8] 87% | [4]; at 50.0 µM 92.3% | [5]; [8] 97% | [5]; at 50.0 µM 92.3% | [6]; [8] 96% | [6]; at 50.0 µM 78.8%
inactive: [1]; [7] 26% | [2]; [7] 30% | [3]; [7] 57% | [4]; [7] 16% | [5]; [7] 51% | [6]; [7] 62%
